From PubChem BioAssay AID1159580 (chemical genetic matrix, 2015)
The campaign covered roughly 5,500 compounds. About 2,000 (36%) were called active. Roughly 18% stayed inconclusive and do not appear here. The list shows a part of the results. A number with no mark means an inactive call. No stated cut-off is given here; in the data, active means normalized growth mostly below about 0.91 (no sharp cut-off); inconclusive means no clear call, values can overlap the other calls; inactive means mostly above about 0.92.

Assay: chemical genetic growth profiling, strain panel (AID 1159580);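 further: tested at 20 µM; growth read once vehicle control cultures reached saturation at 30 °C; 1 = growth at the plate median or of vehicle wells; lower values mean less growth of the strain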
Settings: growth OD

Question: For `N=C(N)c1ccc(OCCCCCOc2ccc(C(=N)N)cc2)cc1`, which normalized growth (S. cerevisiae deletion strains, locus YJR043C, strain POL32, active compounds read low) is on record?
Answer: 0.909

Question: What about the normalized growth (S. cerevisiae deletion strains, locus YJR075W, strain HOC1, active compounds read low) of the same compound?
Answer: 0.918

Question: What about the normalized growth (S. cerevisiae deletion strains, locus YKL009W, strain mrt4, active compounds read low) of the same compound?
Answer: 0.942

Question: And the normalized growth (S. cerevisiae deletion strains, locus YKL068W, active compounds read low)?
Answer: 0.92 (active)

Question: What about the normalized growth (S. cerevisiae deletion strains, locus YKL085W, strain MDH1 (second series), active compounds read low) of the same compound?
Answer: 0.936

Question: And the normalized growth (S. cerevisiae deletion strains, locus YKL085W, strain MDH1, active compounds read low)?
Answer: 0.936

Question: What about the normalized growth (S. cerevisiae deletion strains, locus YKL160W, strain elf1, active compounds read low) of the same compound?
Answer: 0.948

Question: What about the normalized growth (S. cerevisiae deletion strains, locus YKL190W, strain CNB1, active compounds read low) of the same compound?
Answer: 0.959

Question: What about the normalized growth (S. cerevisiae deletion strains, locus YKR001C, strain vps1, active compounds read low) of the same compound?
Answer: 0.952

Question: And the normalized growth (S. cerevisiae deletion strains, locus YKR026C, strain gcn3, active compounds read low)?
Answer: 0.967

Question: What about the normalized growth (S. cerevisiae deletion strains, locus YKR091W, strain srl3, active compounds read low) of the same compound?
Answer: 0.961

Question: And the normalized growth (S. cerevisiae deletion strains, locus YLL001W, strain dnm1, active compounds read low)?
Answer: 0.916

Question: What about the normalized growth (S. cerevisiae deletion strains, locus YLL026W, active compounds read low) of the same compound?
Answer: 0.97

Question: What about the normalized growth (S. cerevisiae deletion strains, locus YLL041C, strain sdh2, active compounds read low) of the same compound?
Answer: 0.974

Question: And the normalized growth (S. cerevisiae deletion strains, locus YLR027C, strain aat2, active compounds read low)?
Answer: 0.951

Question: And the normalized growth (S. cerevisiae deletion strains, locus YLR039C, strain RIC1, active compounds read low)?
Answer: 1.09

Question: And the normalized growth (S. cerevisiae deletion strains, locus YLR058C, strain SHM2, active compounds read low)?
Answer: 0.977

Question: What about the normalized growth (S. cerevisiae deletion strains, locus YLR102C, strain apc9, active compounds read low) of the same compound?
Answer: 0.939

Question: And the normalized growth (S. cerevisiae deletion strains, locus YLR221C, strain rsa3, active compounds read low)?
Answer: 0.958

Question: And the normalized growth (S. cerevisiae deletion strains, locus YLR258W, strain gsy2, active compounds read low)?
Answer: 0.963

Question: And the normalized growth (S. cerevisiae deletion strains, locus YLR262C, strain YPT6 (second series), active compounds read low)?
Answer: 0.988

Question: What about the normalized growth (S. cerevisiae deletion strains, locus YLR262C, strain YPT6, active compounds read low) of the same compound?
Answer: 1.11

Question: What about the normalized growth (S. cerevisiae deletion strains, locus YLR268W, strain sec22, active compounds read low) of the same compound?
Answer: 0.887

Question: And the normalized growth (S. cerevisiae deletion strains, locus YLR320W, strain mms22, active compounds read low)?
Answer: 0.89

Question: What about the normalized growth (S. cerevisiae deletion strains, locus YLR330W, strain CHS5, active compounds read low) of the same compound?
Answer: 0.999

Question: And the normalized growth (S. cerevisiae deletion strains, locus YLR342W, strain FKS1 (second series), active compounds read low)?
Answer: 0.89

Question: And the normalized growth (S. cerevisiae deletion strains, locus YLR342W, strain FKS1, active compounds read low)?
Answer: 0.958

Question: What about the normalized growth (S. cerevisiae deletion strains, locus YLR357W, strain rsc2, active compounds read low) of the same compound?
Answer: 0.979

Question: And the normalized growth (S. cerevisiae deletion strains, locus YLR370C, strain arc18, active compounds read low)?
Answer: 0.954

Question: What about the normalized growth (S. cerevisiae deletion strains, locus YLR371W, strain rom2, active compounds read low) of the same compound?
Answer: 0.929

Question: And the normalized growth (S. cerevisiae deletion strains, locus YLR384C, strain iki3, active compounds read low)?
Answer: 0.944

Question: And the normalized growth (S. cerevisiae deletion strains, locus YLR418C, strain cdc73, active compounds read low)?
Answer: 0.789 (active)

Question: And the normalized growth (S. cerevisiae deletion strains, locus YML016C, strain PPZ1, active compounds read low)?
Answer: 0.991

Question: And the normalized growth (S. cerevisiae deletion strains, locus YML032C, strain rad52, active compounds read low)?
Answer: 0.828 (active)

Question: And the normalized growth (S. cerevisiae deletion strains, locus YML120C, strain ndi1, active compounds read low)?
Answer: 0.956

Question: What about the normalized growth (S. cerevisiae deletion strains, locus YML124C, strain tub3, active compounds read low) of the same compound?
Answer: 0.943

Question: And the normalized growth (S. cerevisiae deletion strains, locus YMR058W, strain fet3, active compounds read low)?
Answer: 0.828 (active)

Question: What about the normalized growth (S. cerevisiae deletion strains, locus YMR078C, strain ctf18, active compounds read low) of the same compound?
Answer: 0.912

Question: What about the normalized growth (S. cerevisiae deletion strains, locus YMR125W, strain sto1, active compounds read low) of the same compound?
Answer: 0.949

Question: What about the normalized growth (S. cerevisiae deletion strains, locus YMR129W, active compounds read low) of the same compound?
Answer: 0.974

Question: And the normalized growth (S. cerevisiae deletion strains, locus YMR205C, strain PFK2, active compounds read low)?
Answer: 0.758 (active)

Question: And the normalized growth (S. cerevisiae deletion strains, locus YMR223W, strain ubp8, active compounds read low)?
Answer: 0.868 (active)

Question: And the normalized growth (S. cerevisiae deletion strains, locus YMR231W, strain pep5, active compounds read low)?
Answer: 0.965

Question: And the normalized growth (S. cerevisiae deletion strains, locus YMR263W, strain SAP30, active compounds read low)?
Answer: 0.93

Question: What about the normalized growth (S. cerevisiae deletion strains, locus YMR307W, strain GAS1, active compounds read low) of the same compound?
Answer: 0.554 (active)

Question: What about the normalized growth (S. cerevisiae deletion strains, locus YNL067W, strain RPL9B, active compounds read low) of the same compound?
Answer: 0.93

Question: What about the normalized growth (S. cerevisiae deletion strains, locus YNL071W, strain lat1, active compounds read low) of the same compound?
Answer: 0.957

Question: What about the normalized growth (S. cerevisiae deletion strains, locus YNL128W, strain TEP1, active compounds read low) of the same compound?
Answer: 0.926

Question: What about the normalized growth (S. cerevisiae deletion strains, locus YNL153C, strain GIM3, active compounds read low) of the same compound?
Answer: 0.958

Question: What about the normalized growth (S. cerevisiae deletion strains, locus YNL209W, strain ssb2, active compounds read low) of the same compound?
Answer: 0.948

Question: And the normalized growth (S. cerevisiae deletion strains, locus YNL233W, strain BNI4, active compounds read low)?
Answer: 0.927

Question: What about the normalized growth (S. cerevisiae deletion strains, locus YNL248C, strain rpa49, active compounds read low) of the same compound?
Answer: 0.955

Question: What about the normalized growth (S. cerevisiae deletion strains, locus YNL250W, strain rad50, active compounds read low) of the same compound?
Answer: 0.894 (active)

Question: What about the normalized growth (S. cerevisiae deletion strains, locus YNL271C, strain bni1, active compounds read low) of the same compound?
Answer: 0.929

Question: What about the normalized growth (S. cerevisiae deletion strains, locus YNL298W, strain CLA4, active compounds read low) of the same compound?
Answer: 0.931

Question: What about the normalized growth (S. cerevisiae deletion strains, locus YNL307C, strain MCK1, active compounds read low) of the same compound?
Answer: 0.811 (active)

Question: And the normalized growth (S. cerevisiae deletion strains, locus YNL322C, strain KRE1 (second series), active compounds read low)?
Answer: 0.918

Question: What about the normalized growth (S. cerevisiae deletion strains, locus YNL322C, strain KRE1, active compounds read low) of the same compound?
Answer: 0.972

Question: And the normalized growth (S. cerevisiae deletion strains, locus YNR049C, strain mso1, active compounds read low)?
Answer: 0.941

Question: What about the normalized growth (S. cerevisiae deletion strains, locus YNR052C, strain pop2, active compounds read low) of the same compound?
Answer: 0.823 (active)

Question: And the normalized growth (S. cerevisiae deletion strains, locus YOL006C, strain TOP1, active compounds read low)?
Answer: 1.11

Question: What about the normalized growth (S. cerevisiae deletion strains, locus YOL012C, strain htz1) of the same compound?
Answer: 0.566

Question: And the normalized growth (S. cerevisiae deletion strains, locus YOL147C, strain pex11, active compounds read low)?
Answer: 0.939

Question: And the normalized growth (S. cerevisiae deletion strains, locus YOR001W, strain rrp6, active compounds read low)?
Answer: 0.94

Question: And the normalized growth (S. cerevisiae deletion strains, locus YOR061W, strain CKA2, active compounds read low)?
Answer: 0.964

Question: What about the normalized growth (S. cerevisiae deletion strains, locus YOR069W, strain VPS5, active compounds read low) of the same compound?
Answer: 0.964

Question: And the normalized growth (S. cerevisiae deletion strains, locus YOR070C, strain gyp1, active compounds read low)?
Answer: 0.97

Question: What about the normalized growth (S. cerevisiae deletion strains, locus YOR080W, strain dia2, active compounds read low) of the same compound?
Answer: 0.936

Question: And the normalized growth (S. cerevisiae deletion strains, locus YOR083W, strain WHI5, active compounds read low)?
Answer: 0.927

Question: What about the normalized growth (S. cerevisiae deletion strains, locus YOR106W, strain vam3, active compounds read low) of the same compound?
Answer: 0.997

Question: And the normalized growth (S. cerevisiae deletion strains, locus YOR136W, strain idh2, active compounds read low)?
Answer: 0.95

Question: What about the normalized growth (S. cerevisiae deletion strains, locus YOR144C, strain elg1, active compounds read low) of the same compound?
Answer: 0.921 (active)

Question: And the normalized growth (S. cerevisiae deletion strains, locus YOR184W, strain ser1, active compounds read low)?
Answer: 0.832 (active)

Question: What about the normalized growth (S. cerevisiae deletion strains, locus YOR265W, strain rbl2, active compounds read low) of the same compound?
Answer: 0.962

Question: And the normalized growth (S. cerevisiae deletion strains, locus YOR270C, strain vph1, active compounds read low)?
Answer: 1.17

Question: And the normalized growth (S. cerevisiae deletion strains, locus YOR290C, strain snf2, active compounds read low)?
Answer: 0.946

Question: What about the normalized growth (S. cerevisiae deletion strains, locus YOR316C, strain cot1, active compounds read low) of the same compound?
Answer: 0.943

Question: What about the normalized growth (S. cerevisiae deletion strains, locus YPL051W, strain arl3, active compounds read low) of the same compound?
Answer: 0.98

Question: What about the normalized growth (S. cerevisiae deletion strains, locus YPL055C, strain LGE1, active compounds read low) of the same compound?
Answer: 0.943

Question: And the normalized growth (S. cerevisiae deletion strains, locus YPL078C, strain atp4, active compounds read low)?
Answer: 1.03

Question: And the normalized growth (S. cerevisiae deletion strains, locus YPL106C, strain sse1, active compounds read low)?
Answer: 0.948

Question: And the normalized growth (S. cerevisiae deletion strains, locus YPL240C, strain hsp82, active compounds read low)?
Answer: 0.989

Question: What about the normalized growth (S. cerevisiae deletion strains, locus YPL241C, strain CIN2, active compounds read low) of the same compound?
Answer: 0.973

Question: And the normalized growth (S. cerevisiae deletion strains, locus YPR119W, strain clb2, active compounds read low)?
Answer: 0.934

Question: And the normalized growth (S. cerevisiae deletion strains, locus YPR141C, strain kar3, active compounds read low)?
Answer: 0.905 (active)

Question: And the normalized growth (S. cerevisiae deletion strains, locus YPR163C, strain tif3, active compounds read low)?
Answer: 0.901 (active)

Question: What about the normalized growth (S. cerevisiae deletion strains, locus YPR167C, strain met16, active compounds read low) of the same compound?
Answer: 0.944

Question: And the normalized growth (S. cerevisiae deletion strains, strain wtn01, active compounds read low)?
Answer: 0.891 (active)

Question: What about the normalized growth (S. cerevisiae strains, strain wild type, active compounds read low) of the same compound?
Answer: 0.94
